# Most compounds without a hit are left out; they make up all but 28% or so of the library.
# CYP2C9 act: human CYP2C9 activators, primary screen, biochemical, luminescence. recombinant CYP2C9, luciferin-H conversion; hits give high values; factor 1 = untreated enzyme, 0 = blocked. Cytochrome P450 2C9 (Homo sapiens), P11712. 96,000 tested, 1.4% active. AID 1024, 2008. activation factor at 5 µM;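 active = activation factor of 2 or more for CYP2C9 at a 5 µM dose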;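 also: 0 = sulfaphenazole-blocked wells and 1 = vehicle-only wells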
# CYP2C19 inhib: blockers of cytochrome P450 2C19 activity – biochemical, luminescence, ADME assay, primary screen | P33261 | CYP2C19 Supersomes, luciferin-H EGE luminescence, 30 min | inhibition, % at 5 µM | 96,000 tested, 21% active | AID 778, 2007;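 active = CYP2C19 inhibition above a set limit at 5 µM in the primary screen, cut at about 50% in these data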;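 also: plate controls were negative control wells for no effect and 2.5 mM tranylcypromine positive control for full effect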
# Target sequence (P33261 whole entry, looked up): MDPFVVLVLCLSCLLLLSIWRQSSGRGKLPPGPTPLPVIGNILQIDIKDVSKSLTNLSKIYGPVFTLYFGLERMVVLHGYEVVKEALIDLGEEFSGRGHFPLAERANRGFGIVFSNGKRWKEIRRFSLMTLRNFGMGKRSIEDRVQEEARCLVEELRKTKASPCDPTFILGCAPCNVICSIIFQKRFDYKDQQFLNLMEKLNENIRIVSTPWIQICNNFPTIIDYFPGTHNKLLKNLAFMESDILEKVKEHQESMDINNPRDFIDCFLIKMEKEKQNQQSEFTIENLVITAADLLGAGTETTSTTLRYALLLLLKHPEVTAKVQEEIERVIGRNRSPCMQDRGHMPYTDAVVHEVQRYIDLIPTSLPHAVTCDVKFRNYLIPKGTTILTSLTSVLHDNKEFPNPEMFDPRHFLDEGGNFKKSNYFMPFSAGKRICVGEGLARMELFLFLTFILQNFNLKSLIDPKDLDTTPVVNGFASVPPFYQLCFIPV
# CYP2C19 act: human CYP2C19 activators, primary screen, biochemical, luminescence. recombinant CYP2C19, luciferin-H EGE luminescence; hits give high values; 0 = fully inhibited enzyme, 1 = untreated enzyme. activation factor at 5 µM. 96,000 tested, under 10 active. Cytochrome P450 2C19 (Homo sapiens), P33261;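 active = activation factor of at least 2 at 5 µM in the primary screen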;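 also: 0 = wells with 2.5 mM tranylcypromine and 1 = vehicle-only wells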
# CYP2C9 inh: blockers of cytochrome P450 2C9 activity – biochemical, luminescence, ADME assay, primary screen; P11712; CYP2C9 Supersomes, luciferin-H conversion; 96,000 tested, 20% active; inhibition, % at 5 µM;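 active = blocking of liver enzyme CYP2C9 beyond about 50% at 5 µM, limit read from the data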
# Mac1 fbg enh: enhancers of CD11b/CD18 adhesion to fibrinogen, primary screen, K562 cells, luminescence; Integrin beta-2 (Homo sapiens) + Integrin alpha-M (Homo sapiens), P05107+P11215; ATPlite luminescence; activation, % at 10 µM; 93,000 tested, 0.07% active;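 active = 10 µM primary screen giving 50% or more activity, confirmed by 40% or more on retest at that dose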
# Mac1 fbg inh: inhibitors of CD11b/CD18 adhesion to fibrinogen, primary screen, K562 cells, luminescence; Integrin beta-2 (Homo sapiens) + Integrin alpha-M (Homo sapiens), P05107+P11215; ATPlite luminescence; Mn2+ added to activate the integrin; inhibition, % at 10 µM; 93,000 tested, 0.54% active;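 active = primary inhibition of 50% or more at 10 µM, then 40% or more on retest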
# Numbers without * were called inactive; x = no result shown.
SMILES,CYP2C9 act,CYP2C19 inhib,CYP2C19 act,CYP2C9 inh,Mac1 fbg enh,Mac1 fbg inh
CCOc1ccccc1N1C(=O)CC(N(O)c2ccccc2)C1=O (stereo not given),1.1,93*,0.1,-8,0,4
Cc1ccc(N(C(=O)Cn2nnc3ccccc32)C(C(=O)NC2CCCCC2)c2cn(C)nc2C)cc1 (stereo not given),0.9,67*,0.3,12,-1,-12
COc1ccccc1CNC(=O)CCS(=O)(=O)c1cccs1,1.9,83*,0.2,-88,-1,-11
CC(C)(C)SCCNC(=O)COc1ccccc1,0.9,29,0.7,13,x,x
O=C(COc1ncnc2ccccc12)NCCCN1CCCC1=O,1.3,-23,1.2,-26,0,-5
CCOC(=O)c1c(NC(=O)CN(C)C)sc(C(=O)N(CC)CC)c1C,0.6,30,0.7,38,x,x
O=C(CN(C(=O)C1COc2ccccc2O1)c1ccccc1)NCC1CCCO1 (stereo not given),0.9,51*,0.5,8,-1,5
CCOC(=O)C1CCCN(Cc2cc(OC)c(O)c(OC)c2)C1 (stereo not given),1.1,11,0.9,-6,x,x
COc1cc(/C=N/NC(=O)Cn2nc([N+](=O)[O-])cc2C)cc(Br)c1OCc1ccccc1,0.3,59*,0.4,74*,-4,-2
COCCN(C(=S)Nc1cccc(OC)c1)C1CCN(C(C)C)CC1,x,x,x,x,-3,-9
CCOC(=O)c1[nH]c2ccc(Br)cc2c1NC(=O)CNC,1.2,5,1,-18,104*,-2
COc1cc(CNC2CCCC2)cc(Cl)c1OCc1ccccc1F,0.9,96*,0,6,1,47
Cc1ccc(N=Cc2nc(-c3ccco3)oc2O)cc1,0.4,26,0.7,56*,-8,-7
O=S(=O)(Nc1ccc(N2CCCCC2)cc1)c1cccs1,0,98*,0,100*,2,64
CCOC(=O)c1cc(-c2ccccc2)sc1NC(=O)C(C)OC(=O)c1cccnc1OCC (stereo not given),x,x,x,x,2,2
CC(C)C(=O)Nc1cccc(NC(=S)NC(=O)c2ccccc2Cl)c1,1.1,26,0.7,-7,1,21
O=C(O)CSC12CC3CC(C1)CC(C(=O)O)(C3)C2,1.1,-16,1.2,-8,0,16
CCCCNc1cc(C)nc(NCc2ccccc2)n1,0.8,28,0.7,16,-13,85*
Cc1ccccc1NS(=O)(=O)c1ccc(C2CNC(=O)C2)cc1 (stereo not given),0.5,56*,0.4,47,3,10
C=CCn1c(-c2ccc(OC)cc2)csc1=Nc1c(C)n(C)n(-c2ccccc2)c1=O,0.9,15,0.8,14,-3,-34
COc1ccc(/C=C/C(=O)C2C(=O)C=C(C)OC2=O)cc1O (stereo not given),x,x,x,x,0,-7
COc1ccc(-n2nnnc2-c2ccccc2)cc1,0.6,76*,0.2,35,0,-27
Cc1c(S(=O)(=O)N2CCc3ccccc3C2)c(=O)n(C)c(=O)n1C,1,12,0.9,-5,1,-40
COC(=O)C1=C(C(C)=O)C(c2ccc(C(=O)OC)cc2)n2nnnc2N1 (stereo not given),0.2,12,0.9,83*,4,-27
C=CCn1c(CCNC(=O)c2cccs2)nnc1SCC(=O)c1cccc([N+](=O)[O-])c1,1,4,1,-5,-4,-10
SMILES,CYP2C9 act,CYP2C19 inhib,CYP2C19 act,CYP2C9 inh,Mac1 fbg enh,Mac1 fbg inh
COC(=O)c1nnn(-c2nonc2N)c1CSc1nc2ccccc2s1,0.5,52*,0.5,49,10,4
Cc1cc(NC(=O)CNC(=O)C2CCCCC2)no1,1,6,0.9,-1,-7,-7
O=C(Nc1ccc2c(c1)OCCO2)C1CCCN1S(=O)(=O)c1ccc(Cl)cc1 (stereo not given),0,88*,0.1,96*,-2,-8
Cc1nc2cc(Cl)ccc2n1-c1ccccc1,0.8,80*,0.2,16,0,1
COc1ccc2cc(-c3csc(-c4cccnc4)n3)ccc2c1,1,75*,0.2,2,-6,29
CC(Oc1ccccc1)C(=O)Nc1nc2c(s1)C(=O)CC(C)(C)C2 (stereo not given),0.4,57*,0.4,61*,x,x
CSc1ccccc1NC(=O)c1cccnc1,1.1,-8,1.1,-13,3,-48
O=C(c1ccccc1F)N(NC(=O)C(O)(c1ccccc1)c1ccccc1)c1ccccc1,x,x,x,x,3,-1
O=C(CSc1nnc(C2CC2)n1Cc1ccccc1)NCc1ccccc1,0.8,26,0.7,18,-3,-1
NC(=O)C1CCN(C(=O)c2ccc(NC3=NC4CS(=O)(=O)CC4S3)cc2)CC1 (stereo not given),1,-6,1.1,2,0,12
COc1ccc(OC)c(NC(=O)CCN2CCN(c3ccccc3F)CC2)c1,0.4,77*,0.2,60*,1,0
Cc1noc(C)c1C(=O)NCCc1ccccc1,1.1,5,0.9,-8,-3,1
C#CCSc1nc(-c2ccccc2)cc(C(F)(F)F)c1C#N,1,-5,1.1,2,57,-4
N#Cc1ccccc1Sc1ccccc1N,0.4,57*,0.4,59*,x,x
CCCc1nnc(SCC(=O)N2CCCCC2)n1CCCOC,1.1,-14,1.1,-15,-2,0
CCCn1c2ccccc2c2nnc(SCC(=O)Nc3cc(C)on3)nc21,0.7,4,1,33,3,-18
CC1(C)Cc2cccc(OCC(=O)Nc3cccnc3Cl)c2O1,2.2*,98*,0,-116,-4,-20
Cc1cc(NC(=O)c2ccc(Cn3nc(C)c(Br)c3C)o2)no1,0.7,49,0.5,32,0,-16
NC(=O)CSc1nnc(C2CC2)n1-c1ccccc1,1,-9,1.1,1,-2,-4
Cc1ccc(CNC(=O)CN(C)S(=O)(=O)c2cccc3nsnc23)cc1,0.8,59*,0.4,24,1,-12
